# Screening results (PubChem)
# PLK1 PBD inh = qHTS for Inhibitors of PLK1-PDB (polo-like kinase 1 - polo-box domain): Primary Screen | 360,000 tested, 2.8% active | Plk1 PBD binding of FITC phosphopeptide, fluorescence polarization | Potency, µM, for the others: max response, negative = inhibition, usual class: inhibitors; note: potency is the fitted concentration of half-maximal effect; series mostly up to about 57 µM; % is set by controls: 0 for no effect and ±100 for the full control effect; nearly all actives have a fitted effect of over 65% in size
# HP1b binding inh = HTS for Inhibitors of HP1-beta Chromodomain Interactions with Methylated Histone Tails. Chromobox protein homolog 1 (Homo sapiens), P83916. AlphaScreen HP1-beta / biotin-H3K9me3 peptide binding. Potency, µM (highest dose often 114 µM), without a hit: at the top dose activity change, negative = inhibition, actives largely listed as inhibitors. 390,000 tested, 0.56% active; note: potency is the fitted concentration of half-maximal effect; nearly all actives have a fitted effect of over 70% in size
#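 AlphaScreen: HP1-beta (50 nM) preformed 30 min with biotin-H3(1-18)K9me3 peptide (50 nM) in PBS pH 7.4, 0.01% Tween-20. Compound added for 30 min at RT, then streptavidin donor/nickel chelate acceptor beads (10 ug/mL) for 30 min.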
# BAZ2B inh = qHTS Assay for Inhibitors of BAZ2B. Bromodomain adjacent to zinc finger domain protein 2B (Homo sapiens), Q9UIF8. AlphaScreen BAZ2B-H3K14Ac peptide displacement. Potency, µM (series often up to 114 µM), for inactives: top-dose activity change, negative = inhibition, hits mostly inhibitors. 360,000 tested, 4.4% active. AID 504333, 2011; note: potency is the fitted concentration of half-maximal effect; % is set by controls: 0 for no effect and ±100 for the full control effect; nearly all actives have a fitted effect of over 60% in size
#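 BAZ2B (50 nM) with biotin-H3(5-23)K14Ac peptide (50 nM) in PBS pH 7.4, 0.01% Tween-20, preformed 30 min, then compound 30 min at room temperature; top concentration 110uM. AlphaScreen streptavidin donor/nickel chelate acceptor beads (10 ug/mL final), 20 min dark, signal read.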
# G9a inh = qHTS Assay for Inhibitors of Histone Lysine Methyltransferase G9a; 350,000 tested, 8.8% active; Potency, µM (top dose mostly 102 µM), inactives show at the top dose activity, negative = inhibition, most hits filed as inhibitors; AID 504332, 2011; G9a H3K9 monomethylation, AlphaScreen, 2 h; note: potency is the fitted concentration of half-maximal effect; % is set by controls: 0 for no effect and ±100 for the full control effect; nearly all actives have a fitted effect of over 75% in size
# Target sequence (Q96KQ7 913-1193 limits assumed): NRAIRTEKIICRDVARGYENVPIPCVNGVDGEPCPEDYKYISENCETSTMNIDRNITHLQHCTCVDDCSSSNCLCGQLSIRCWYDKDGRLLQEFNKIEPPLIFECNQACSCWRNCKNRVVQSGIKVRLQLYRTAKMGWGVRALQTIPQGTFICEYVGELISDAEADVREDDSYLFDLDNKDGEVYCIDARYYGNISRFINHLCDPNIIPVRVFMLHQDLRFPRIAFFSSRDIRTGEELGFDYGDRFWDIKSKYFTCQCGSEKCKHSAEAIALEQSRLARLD
#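 Step 1: enzyme (final 20 nM) with compound, 15 min RT. Step 2: substrate peptide 500 nM and SAM 20 uM, 2 h RT. Step 3: anti-H3K9me1 antibody and AlphaScreen beads, 10 min, then plate read.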
# JMJD2A Tudor = qHTS Assay for Inhibitors of JMJD2A-Tudor Domain. Lysine-specific demethylase 4A (Homo sapiens), O75164. AlphaScreen JMJD2A-Tudor / H3K4me3 peptide binding. Potency, µM (highest dose often 114 µM), for inactives: at the highest dose activity change, negative = inhibition, hits mostly inhibitors. 390,000 tested, 4.4% active; note: potency is the fitted concentration of half-maximal effect; % is set by controls: 0 for no effect and ±100 for the full control effect; nearly all actives have a fitted effect of over 50% in size
# PI5P4Ka inh = qHTS for Inhibitors of phosphatidylinositol 5-phosphate 4-kinase (PI5P4K); Phosphatidylinositol 5-phosphate 4-kinase type-2 alpha (Homo sapiens), P48426; PI5P4Kalpha enzyme, ADP-Glo luminescence, 60 min; hits give low values; max response, %; 330,000 tested, 1.2% active; AID 652105, 2013; active = max response of -50% or lower; inconclusive = between -30% and -50%; inactive = -30% or higher; note: value at the top dose of about 77 µM; % is set by controls: 0 for no effect and ±100 for the full control effect
# Target sequence (P48426 whole entry, looked up): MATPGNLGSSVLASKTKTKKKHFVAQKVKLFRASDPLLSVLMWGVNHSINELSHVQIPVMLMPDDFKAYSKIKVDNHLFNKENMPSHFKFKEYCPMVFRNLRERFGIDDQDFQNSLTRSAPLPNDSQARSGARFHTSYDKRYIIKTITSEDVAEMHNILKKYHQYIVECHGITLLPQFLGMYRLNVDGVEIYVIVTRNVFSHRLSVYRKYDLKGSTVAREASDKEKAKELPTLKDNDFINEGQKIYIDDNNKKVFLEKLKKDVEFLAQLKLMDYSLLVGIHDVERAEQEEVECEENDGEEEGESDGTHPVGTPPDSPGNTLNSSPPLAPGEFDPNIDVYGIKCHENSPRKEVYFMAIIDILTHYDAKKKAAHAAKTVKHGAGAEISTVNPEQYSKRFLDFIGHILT
#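 Single end-point luminescence (ADP-Glo) quantified ADP from PI5P4Kalpha turnover; ATP 5 microM final, 1 h at RT, 0.1% CHAPS and 0.28 mM EGTA in HEPES pH 7.4.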
# Active calls of the source: *; ? = inconclusive; nt = not tested or not shown; [ ] = dose if it differs, or a comment. Most compounds without a hit are left out; they make up all but 12% or so of the library. Unless noted, calls come from the whole dose curve; as a rule, active = well fitted curve in the direction sought with a large enough effect; inconclusive = small, poorly fitted or top-dose-only effect, or another doubt; inactive = no such curve, though single readings can be large; an effect the other way counts as inactive or inconclusive.
SMILES,PLK1 PBD inh,HP1b binding inh,BAZ2B inh,G9a inh,JMJD2A Tudor,PI5P4Ka inh
Nc1ccc2nc(-c3cccnc3)[nH]c2c1,-4%,16%,-3%,4%[59 µM],-6%,2
CCOc1ccc(-c2cn3nc(CC(C)C)sc3n2)cc1,nt,49%,1%,3%[59 µM],0%,nt
Cc1ccc(S(=O)(=O)N[C@H](CNCc2ccccc2)C(C)C)cc1,-1%,nt,nt,nt,nt,1
O=C(Nc1cccnc1)Nc1ccc(Cl)cc1Cl,-3%,42%,-19%,50µM*,?,2
O=C(c1ccc(F)cc1)N1CCN(c2ccc([N+](=O)[O-])c(N3CCCCC3)c2)CC1,-16%,-16%,?,28µM*,?,nt
Cc1ccc2c(c1)c1c(c(=O)n(-c3ccccc3C)c(=O)n1CC(=O)NCCC1=CCCCC1)n2C,nt,16%,-6%,-5%[59 µM],-12%,nt
CC(=O)Nc1cccc(OCc2cccc(C3Nc4ccccc4C(=O)N3Cc3ccco3)c2)c1 (stereo not drawn),nt,nt,nt,nt,32µM*,nt
O=C(CC1C(=O)NCCN1Cc1ccccc1C(F)(F)F)NCCn1cccn1 (stereo not drawn),-4%,28%,-30%,35µM*,-14%,0
CN1CCc2nc3sc(C(=O)C45CC6CC(CC(C6)C4)C5)c(N)c3cc2C1,-20%,-77%,?,2.2µM*,-26%,-7
COc1ccc(NC(=O)C2CCCN2C(=O)NCc2ccccc2)cc1 (stereo not drawn),15µM*,1%,3%,-4%[12.7 µM],14µM*,?
CC(C)C(NC(=O)c1ccccc1F)C(=O)NCCCn1ccnc1 (stereo not drawn),-4%,22%,nt,nt,0%,-6
O=c1c2c(O)cc(O)cc2oc2c(O)ccc(O[C@H]3O[C@@H](CO)[C@H](O)[C@@H](O)[C@@H]3O)c12,-10%,-2%,nt,nt,-22%,-56*
COc1cc(/C=C2\SC(=O)N(Cc3ccc(Cl)cc3)C2=O)cc([N+](=O)[O-])c1O,24µM*,13µM*,16µM*,-116%[59 µM],8.9µM*,-81*
O=c1[nH]c(=O)n(C2OC(CO)C(O)C2O)c2c1CCCC2 (stereo not drawn),1%,nt,nt,nt,nt,4
Cc1c(Cl)cccc1NC(=O)c1oc2ccc(S(=O)(=O)N3CCC4(CC3)OCCO4)cc2c1C,nt,33%,5%,-19%[59 µM],-10%,nt
COc1ccc(NC(=O)C(C)N2Cc3ccccc3C2=O)cc1OC (stereo not drawn),nt,6%,2%,1%[59 µM],-11%,nt
O=C1C(=Cc2cccc(Cl)c2)CCc2ccccc21,0%,nt,nt,nt,nt,20
COc1ccc(NC2CCCN(C(=O)c3ccc(C(C)=O)cc3)C2)cc1 (stereo not drawn),-8%,16%,-17%,-10%,-18%,-3
C[N+]1(CCn2ccc3ccccc32)CCCCC1,-4%,-5%,-5%,50µM*,25µM*,-4
COc1cc(-c2nc3c4ccccc4nc(=S)n3[nH]2)cc(OC)c1OC,-16%,20%,-3%,nt,-19%,1
CC(C)C[C@@H]1COc2cc(N(C)CCO)ccc2S(=O)(=O)N1,-2%,nt,nt,nt,nt,4
CCCCCCCCCCCCCCCCCC(=O)NCC(COP(=O)([O-])OCC[N+](C)(C)C)OCC (stereo not drawn),nt,nt,nt,13µM*,nt,nt
Cc1n[nH]c(=S)n(/N=C/c2cccc([N+](=O)[O-])c2)c1=O,-10%,29%,3%,-7%,?,-3
CC(O)(c1cccc(F)c1)c1nc(-c2cc(F)cc(F)c2)cs1 (stereo not drawn),-2%,nt,nt,nt,nt,24
CCCCCCc1cc2cc(C(=O)NC)c(=N)oc2cc1O,3.4µM*,48%,0%,-27%[59 µM],-5%,-9
SMILES,PLK1 PBD inh,HP1b binding inh,BAZ2B inh,G9a inh,JMJD2A Tudor,PI5P4Ka inh
COc1ccc2c(CC(=O)OCC(=O)Nc3cc(C)c(C)cc3[N+](=O)[O-])coc2c1,-6%,?,?,20µM*,?,-7
CCN(CCCNC(=O)Cn1ncc2c([nH]c3ccc(C)cc32)c1=O)c1ccccc1,-8%,31%,-2%,33%[59 µM],-2%,0
CCN(CC(=O)Nc1ccc(NC(C)=O)cc1)C(=O)c1cccc(Oc2ccccc2)c1,-2%,-2%,-1%,-3%,-19%,2
Cc1cccc(C)c1NC(=O)C1(C)CN(S(C)(=O)=O)CC(=O)N1CCc1ccc(O)cc1 (stereo not drawn),1%,nt,nt,nt,nt,-3
COc1cc(/C=N/NC(=O)c2ccc3c(c2)OCCO3)c(Br)c(Br)c1O,?,-10%[57 µM],-27%,45µM*,-14%,-29
Cc1ccccc1NC(=O)Cn1cnc2c(oc3nc4c(cc32)CCCC4)c1=O,7%,33%,?,?,-11%,-3
CCCSC1=C(C#N)C(c2ccc(O)c(OC)c2)CC(=O)N1 (stereo not drawn),-3%,35%,10%,50µM*,-6%,3
CCC(=O)c1ccc(OCC(=O)OCC(=O)NCCC2=CCCCC2)cc1,-5%,21%,-4%,-25%,-8%,-8
Cc1ccccc1-c1n[nH]c(=S)n1Cc1ccccc1,-25%,17%,-16%,nt,?,5
Nc1c(C(=O)O)ccc2c1C(=O)c1ccccc1C2=O,-4%,?,35µM*,35µM*,?,-69*
C(=N\N1CCN(C2c3ccccc3-c3ccccc32)CC1)/c1cccnc1,-2%,?,40µM*,40%[0.501 µM],56µM*,1
O=C(Nc1cc(C(F)(F)F)ccc1N1CCOCC1)c1c(F)c(F)c(F)c(F)c1F,30µM*,-6%,7%,12%[59 µM],-19%[11.4 µM],2
CCOc1cc(/C=C2\C(=O)ON=C2c2ccccc2)ccc1OC,2.1µM*,19%,-29%,13%[2.33 µM],-14%,-63*
COc1ccc(CNC(=O)c2cccs2)cc1,-10%,37%,13%,7%[59 µM],1%,nt
